These results are taken from PubChem BioAssay (EPA / NIEHS).

The target of experiment [1] is rat Mineralocorticoid Receptor (MR), Nr3c2 (gene 25672) (UniProt P22199). In words: NVS_NR_rMR: NovaScreen (NVS) Nuclear Receptor Binding Assay for rat Mineralocorticoid Receptor (MR) (AID 2283355). In a few lines:
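Primary HTS ran in duplicate at a single 25 uM concentration, with concentration-series follow-up for actives. Receptor source: adrenalectomized rat brain supernatant, cell-free. Radioligand displacement read by scintillation at 24 h, relative to DMSO baseline.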

Experiment [2] has as its target human Peroxisome Proliferator-activated Receptor alpha (PPARa), PPARA (gene 5465) (UniProt Q07869). In words: NVS_NR_hPPARa: NovaScreen (NVS) Nuclear Receptor Binding Assay for human Peroxisome Proliferator-activated Receptor alpha (PPARa) (AID 2283359).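 Also: activity means loss of TR-FRET signal versus DMSO baseline.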 The procedure, abridged: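 Loss of TR-FRET binding signal relative to DMSO was measured 1 h after chemical addition to extracted receptor protein. Chemicals were first tested in duplicate at 25 uM, and actives were followed up in concentration series.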

Experiment [3] deals with human Thyroid Receptor Alpha (TRa), THRA (gene 7067) (UniProt P10827). In words: NVS_NR_hTRa_Antagonist: NovaScreen (NVS) Nuclear Receptor Binding Assay for human Thyroid Receptor Alpha Antagonism (TRa) (AID 2283362).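 Also: activity is loss of signal relative to DMSO baseline.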 In a few lines: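 Chemicals were first screened in duplicate at 25 uM, then actives were retested in concentration series. Binding to the extracted receptor was measured 1 h after dosing by AlphaLISA chemiluminescence, with decreased signal versus DMSO scored as activity.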

Experiment [4] addresses Estrogen receptor (Homo sapiens) + Estrogen receptor beta (Homo sapiens) (UniProt P03372+Q92731). In words: OT_ER_ERaERb_1440: Odyssey Thera (OT) 24-hour HEK293T Protein-Complementation Assay for Estrogen Receptor-alpha/-beta Homodimer (AID 2283356).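 Also: heteromer of ER alpha and ER beta binding domains; hits raise reporter fluorescence and both agonists and antagonists give an increase.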 The procedure, abridged:
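Heterodimerisation of ERα (aa 310-547) and ERβ (aa 263-489) ligand binding domains was tracked as fluorescence gain in stably transfected HEK293T cells following 24 h dosing, normalised to DMSO controls.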

For experiment [5], the target named is Estrogen receptor beta (Homo sapiens) (UniProt Q92731). In words: OT_ER_ERbERb_0480: Odyssey Thera (OT) 8-hour HEK293T Protein-Complementation Assay for Estrogen Receptor-beta/-beta Homodimer (AID 2283357).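 Also: active means signal gain over DMSO baseline.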 The procedure, abridged: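 ER-beta LBD homodimer PCA stably expressed in HEK293T; 8 h compound exposure, then formaldehyde fixation and Draq5 staining. Gain in nuclear/cytoplasmic fluorescence intensity versus DMSO vehicle, read on laser scanning cytometer.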

Experiment [6] addresses Retinoic acid receptor alpha (Homo sapiens) (UniProt P10276). In words: NVS_NR_hRAR_Antagonist: NovaScreen (NVS) Nuclear Receptor Binding Assay for human Retinoic Acid Alpha Receptor Antagonism (RAR) (AID 2283358). In a few lines: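 RARalpha antagonism was read by TR-FRET as loss of binding signal versus DMSO, 2 h after chemical addition, in a biochemical format. Single-concentration duplicates (25 uM) were run first, and actives were retested in concentration series.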

The target in a further experiment is PGR (gene 5241) (UniProt P06401). In words: NVS_NR_hPR: NovaScreen (NVS) Nuclear Receptor Binding Assay for human Progestron Receptor (PR) (AID 2283360).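 Also: active means loss of bound radioligand signal versus DMSO baseline.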 In a few lines: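 T47D-derived receptor preparation, cell-free, with tritiated or iodinated radioligand displacement measured by scintillation 18 h post-dosing. Single 25 uM duplicate screen, then concentration series; signal loss relative to DMSO.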

Experiment [7] has as its target Glucocorticoid receptor (Homo sapiens) (UniProt P04150). In words: NVS_NR_hGR: NovaScreen (NVS) Nuclear Receptor Binding Assay for human Glucocorticoid Receptor (GR) (AID 2283363).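 As to AC50: activity is loss of specific radioligand binding signal relative to DMSO.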 In a few lines: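 Compounds first tested in duplicate at 25 uM, actives followed up in concentration series. Binding to extracted GR protein measured as competitive radioligand displacement, filter scintillation read 16 h post-dosing, normalised to DMSO.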

In experiment [8] the target is Retinoic acid receptor alpha (Homo sapiens) (UniProt P10276). In words: NVS_NR_hRARa_Agonist: NovaScreen (NVS) Nuclear Receptor Binding Assay for human Retinoic Acid Alpha Receptor Agonism (RAR) (AID 2283361). In a few lines:
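Agonist-mode TR-FRET binding format using extracted protein, measured at 2 h post-dosing. Initial duplicate single-point screen at 25 uM preceded concentration series for actives; activity was normalized to DMSO baseline.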

Structures are written as SMILES. Where “and” joins values, the source holds several entries; their conditions need not be identical. Identical values can stand only once. Inconclusive results are not listed. Some structures have more than one record in an assay (separate samples or runs), and their calls can disagree. Calls of active or inactive are those of the source. The calls were made as follows: active = hit-call score of the fitted dose curve at least 0.9, where 1 is the maximum; inconclusive = response in the unintended direction; inactive = score below 0.9.

Sequence of Retinoic acid receptor alpha (Homo sapiens) (P10276 whole entry, looked up): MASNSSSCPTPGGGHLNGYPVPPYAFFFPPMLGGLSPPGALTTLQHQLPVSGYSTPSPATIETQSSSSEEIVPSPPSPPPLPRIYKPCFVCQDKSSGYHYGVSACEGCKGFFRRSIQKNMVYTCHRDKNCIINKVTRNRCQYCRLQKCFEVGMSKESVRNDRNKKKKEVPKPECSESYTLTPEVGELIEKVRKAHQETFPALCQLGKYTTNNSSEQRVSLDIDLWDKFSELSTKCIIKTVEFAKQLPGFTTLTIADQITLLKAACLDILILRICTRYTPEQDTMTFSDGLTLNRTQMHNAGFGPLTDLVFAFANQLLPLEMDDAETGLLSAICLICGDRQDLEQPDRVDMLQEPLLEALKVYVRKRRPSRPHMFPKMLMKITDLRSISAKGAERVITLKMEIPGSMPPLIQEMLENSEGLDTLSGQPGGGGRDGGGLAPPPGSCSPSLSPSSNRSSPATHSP
Sequence of PGR (gene 5241) (P06401 whole entry, looked up): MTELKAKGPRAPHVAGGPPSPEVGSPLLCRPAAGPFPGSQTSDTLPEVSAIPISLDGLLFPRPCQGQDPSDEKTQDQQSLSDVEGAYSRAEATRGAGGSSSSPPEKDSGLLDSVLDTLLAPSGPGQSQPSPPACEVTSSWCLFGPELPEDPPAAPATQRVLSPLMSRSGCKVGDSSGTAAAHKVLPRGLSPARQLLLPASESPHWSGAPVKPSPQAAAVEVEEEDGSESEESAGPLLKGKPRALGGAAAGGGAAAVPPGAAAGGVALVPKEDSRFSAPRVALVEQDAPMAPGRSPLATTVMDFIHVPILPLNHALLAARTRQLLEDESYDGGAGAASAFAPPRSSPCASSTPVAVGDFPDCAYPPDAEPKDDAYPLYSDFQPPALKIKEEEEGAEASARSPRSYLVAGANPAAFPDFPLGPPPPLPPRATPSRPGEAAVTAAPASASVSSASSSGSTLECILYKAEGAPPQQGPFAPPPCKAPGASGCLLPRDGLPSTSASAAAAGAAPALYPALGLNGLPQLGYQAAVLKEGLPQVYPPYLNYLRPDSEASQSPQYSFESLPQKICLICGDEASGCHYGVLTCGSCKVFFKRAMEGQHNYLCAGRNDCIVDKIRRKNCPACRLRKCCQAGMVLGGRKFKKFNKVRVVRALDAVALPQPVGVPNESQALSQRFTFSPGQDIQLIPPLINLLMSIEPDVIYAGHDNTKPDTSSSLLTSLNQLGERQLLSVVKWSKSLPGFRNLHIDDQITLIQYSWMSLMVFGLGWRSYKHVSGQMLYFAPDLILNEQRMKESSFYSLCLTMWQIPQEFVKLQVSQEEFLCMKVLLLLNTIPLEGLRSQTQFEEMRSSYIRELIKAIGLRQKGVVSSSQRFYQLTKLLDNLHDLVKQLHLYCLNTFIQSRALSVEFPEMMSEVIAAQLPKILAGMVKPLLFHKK
Sequence of human Thyroid Receptor Alpha (TRa), THRA (gene 7067) (P10827 whole entry, looked up): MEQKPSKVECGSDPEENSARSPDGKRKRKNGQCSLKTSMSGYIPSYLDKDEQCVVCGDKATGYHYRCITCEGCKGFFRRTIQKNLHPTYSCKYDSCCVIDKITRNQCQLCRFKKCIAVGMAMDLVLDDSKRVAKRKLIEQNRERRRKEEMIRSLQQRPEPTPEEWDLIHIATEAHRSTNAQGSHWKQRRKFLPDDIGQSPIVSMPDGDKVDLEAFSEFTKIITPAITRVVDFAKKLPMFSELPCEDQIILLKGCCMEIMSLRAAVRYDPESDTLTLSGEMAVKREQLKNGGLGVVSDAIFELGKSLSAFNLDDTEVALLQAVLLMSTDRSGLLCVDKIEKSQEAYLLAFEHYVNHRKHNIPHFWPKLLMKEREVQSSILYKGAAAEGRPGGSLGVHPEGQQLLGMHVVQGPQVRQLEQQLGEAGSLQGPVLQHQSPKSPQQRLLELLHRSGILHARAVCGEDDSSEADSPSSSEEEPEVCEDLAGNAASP
Sequence of Estrogen receptor beta (Homo sapiens) (Q92731 whole entry, looked up, the tested form may be a part): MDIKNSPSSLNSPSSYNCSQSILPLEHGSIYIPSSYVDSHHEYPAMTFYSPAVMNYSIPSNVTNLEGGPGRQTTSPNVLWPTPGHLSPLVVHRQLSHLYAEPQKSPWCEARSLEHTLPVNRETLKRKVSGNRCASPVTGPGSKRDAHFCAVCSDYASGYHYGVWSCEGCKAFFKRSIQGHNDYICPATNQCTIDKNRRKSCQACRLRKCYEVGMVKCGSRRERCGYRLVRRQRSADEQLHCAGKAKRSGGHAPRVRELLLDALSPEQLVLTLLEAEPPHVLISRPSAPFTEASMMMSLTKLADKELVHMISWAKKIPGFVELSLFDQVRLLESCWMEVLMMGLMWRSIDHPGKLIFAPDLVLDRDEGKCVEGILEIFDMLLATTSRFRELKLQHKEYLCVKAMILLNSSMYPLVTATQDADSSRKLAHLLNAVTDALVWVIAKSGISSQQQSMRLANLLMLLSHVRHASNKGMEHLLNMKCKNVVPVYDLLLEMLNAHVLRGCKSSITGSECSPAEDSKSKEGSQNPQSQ
Sequence of Glucocorticoid receptor (Homo sapiens) (P04150 whole entry, looked up): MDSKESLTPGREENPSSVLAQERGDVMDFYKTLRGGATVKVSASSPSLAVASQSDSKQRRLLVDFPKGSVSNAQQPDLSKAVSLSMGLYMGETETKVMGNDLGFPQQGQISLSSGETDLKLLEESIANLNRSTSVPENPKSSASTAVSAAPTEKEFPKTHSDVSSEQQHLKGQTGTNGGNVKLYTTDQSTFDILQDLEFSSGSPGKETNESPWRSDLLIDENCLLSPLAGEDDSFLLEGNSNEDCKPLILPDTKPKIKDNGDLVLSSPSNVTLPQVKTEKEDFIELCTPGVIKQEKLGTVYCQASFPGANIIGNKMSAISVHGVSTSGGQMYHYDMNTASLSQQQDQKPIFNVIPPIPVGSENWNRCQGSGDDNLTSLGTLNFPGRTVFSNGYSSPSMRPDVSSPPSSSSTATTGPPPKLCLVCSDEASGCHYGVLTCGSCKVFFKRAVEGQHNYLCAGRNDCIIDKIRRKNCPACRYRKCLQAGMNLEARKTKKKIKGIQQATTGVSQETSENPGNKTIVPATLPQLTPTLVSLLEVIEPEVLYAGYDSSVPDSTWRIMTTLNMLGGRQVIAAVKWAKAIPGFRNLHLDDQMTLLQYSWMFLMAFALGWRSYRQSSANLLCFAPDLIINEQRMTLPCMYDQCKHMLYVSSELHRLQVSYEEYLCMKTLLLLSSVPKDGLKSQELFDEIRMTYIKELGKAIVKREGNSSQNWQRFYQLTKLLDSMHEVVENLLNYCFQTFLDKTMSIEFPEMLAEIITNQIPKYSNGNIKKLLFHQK
Sequence of Estrogen receptor (Homo sapiens) + Estrogen receptor beta (Homo sapiens) (P03372 whole entry, looked up, the tested form may be a part): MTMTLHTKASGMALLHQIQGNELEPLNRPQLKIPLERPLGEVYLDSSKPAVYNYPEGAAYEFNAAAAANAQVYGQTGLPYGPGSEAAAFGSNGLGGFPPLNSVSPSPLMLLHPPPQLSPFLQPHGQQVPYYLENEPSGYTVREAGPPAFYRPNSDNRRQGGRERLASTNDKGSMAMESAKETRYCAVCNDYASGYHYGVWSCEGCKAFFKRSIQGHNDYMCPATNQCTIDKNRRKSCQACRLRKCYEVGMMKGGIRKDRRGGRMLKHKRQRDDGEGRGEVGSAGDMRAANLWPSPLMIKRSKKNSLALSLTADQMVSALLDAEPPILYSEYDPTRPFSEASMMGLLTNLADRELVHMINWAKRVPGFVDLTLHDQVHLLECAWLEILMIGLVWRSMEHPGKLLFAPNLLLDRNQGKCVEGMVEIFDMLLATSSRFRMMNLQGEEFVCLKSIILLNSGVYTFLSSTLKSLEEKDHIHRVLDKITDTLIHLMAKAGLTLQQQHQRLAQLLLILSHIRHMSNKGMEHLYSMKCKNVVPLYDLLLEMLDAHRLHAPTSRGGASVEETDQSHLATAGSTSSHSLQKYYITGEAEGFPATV
Sequence of Estrogen receptor (Homo sapiens) + Estrogen receptor beta (Homo sapiens) (Q92731 whole entry, looked up, the tested form may be a part): as the sequence (Q92731 whole entry, looked up, the tested form may be a part) above
Sequence of human Peroxisome Proliferator-activated Receptor alpha (PPARa), PPARA (gene 5465) (Q07869 whole entry, looked up): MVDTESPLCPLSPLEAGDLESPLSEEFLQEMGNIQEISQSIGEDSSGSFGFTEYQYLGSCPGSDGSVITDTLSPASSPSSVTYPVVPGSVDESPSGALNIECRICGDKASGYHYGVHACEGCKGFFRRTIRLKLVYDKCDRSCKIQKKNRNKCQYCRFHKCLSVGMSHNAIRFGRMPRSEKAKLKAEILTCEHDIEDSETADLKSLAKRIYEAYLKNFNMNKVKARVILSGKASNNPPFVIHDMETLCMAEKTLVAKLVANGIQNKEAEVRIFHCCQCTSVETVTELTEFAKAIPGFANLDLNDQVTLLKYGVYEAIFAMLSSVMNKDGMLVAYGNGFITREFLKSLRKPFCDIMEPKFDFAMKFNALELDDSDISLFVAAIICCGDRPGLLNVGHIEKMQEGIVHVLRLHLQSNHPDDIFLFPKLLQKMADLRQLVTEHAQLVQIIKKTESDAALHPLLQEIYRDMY

For the compound `CCCCNC(=O)n1c(NC(=O)OC)nc2ccccc21`, in [1], the compound was classed as inactive.
Regarding `COC(=O)C(C)Oc1ccc(Oc2ccc(Cl)cc2Cl)cc1` (stereo unspecified), the result in experiment [1] was inactive.
Consider `N#Cc1cc(Br)c(O)c(Br)c1`, for which, in [2], the outcome was inactive.
Regarding `Oc1ccccc1-c1ccccc1`, the compound was called inactive in experiment [2] and in [3].
On to `CO/C=C(/C(=O)OC)c1ccccc1Oc1cc(Oc2ccccc2C#N)ncn1`, for which, in experiment [3], the call was inactive.
The AC50 is the midpoint of the concentration-response curve, whichever way the signal moves. Turning to `CCCCOC(=O)c1ccccc1C(=O)OCCCC`, the AC50 in experiment [4] is 38.4 µM (active) and 33.9 µM (active) and 39.3 µM (active); in experiment [5] it was 28.8 µM (active) and 38.1 µM (active) and 34.2 µM (active); in experiment [3], 0.111 µM (active). The outcome (in [6]; with PGR (gene 5241); in [7]) was inactive.
In the case of `C=CC1(C)OC(=O)N(c2cc(Cl)cc(Cl)c2)C1=O` (stereo unspecified), the result in experiment [4], in experiment [5] and in experiment [7] was inactive. Besides, the AC50 in experiment [2] was 37.4 µM (active); in experiment [7], 6.97 µM (active).
Consider `CCCN(CCC)c1c([N+](=O)[O-])cc(S(N)(=O)=O)cc1[N+](=O)[O-]`, for which the outcome in [4], in experiment [2], in experiment [8], in experiment [3] and in experiment [7] was inactive. For the same compound, the AC50 in the experiment with PGR (gene 5241) is 4.36 µM (active).
With `C=CCC1=C(C)C(OC(=O)C2C(C=C(C)C)C2(C)C)CC1=O` (stereo unspecified), the outcome in experiment [7] was inactive.
`CC1COC(Cn2cncn2)(c2ccc(Oc3ccc(Cl)cc3)cc2Cl)O1` (stereo unspecified): the result (in [4]; in experiment [5]; with PGR (gene 5241)) was inactive. For the same compound, in experiment [7], the AC50 is 1.89 µM (active).
Regarding `CCCCNC(=O)OCC#CI`, the compound was classed as inactive (in [5]; in the experiment with PGR (gene 5241); in experiment [3]). In addition, in experiment [2], the AC50 is 6.55 µM (active).
For the compound `COP(=S)(OC)Oc1nc(Cl)c(Cl)cc1Cl`, the result in experiment [4], in experiment [5] and in experiment [6] was inactive.
`COc1ccc(C(c2ccc(OC)cc2)C(Cl)(Cl)Cl)cc1`: the AC50 in experiment [4] was 25.8 µM (active) and 33.2 µM (active) and 22.2 µM (active); in experiment [5], 3.79 µM (active) and 3.62 µM (active) and 3.92 µM (active). Further, the call in [6], in [2], in experiment [3] and in [7] was inactive.
